In all, about 410,000 compounds went through this assay and about 2,000 (0.49%) were called active. Where a call stands in place of a potency, no number is given. Not shown: some 8% with an inconclusive outcome. Calls follow the shape of the full dose curve; tested in HEK293 reporter line. This excerpt belongs to a sample that is enriched for actives.
Potency is read from the fitted curve at half-maximal effect.

This experiment can be described thus: qHTS Assay for Foot and Mouth Disease Virus Antivirals: Primary Screen against the MLPCN compound library. Also: nearly all actives have a fitted effect of over 55% in size. Conditions: FMDV antiviral cell-based qHTS; series mostly up to 57.9 µM. (In qHTS, concentration-response curves come from the screen itself.)
For the compound `COc1cccc(-c2cn3nc4c(nc3n2)CCCC4)c1`, the Potency is 10 µM (active).

Turning to `CC(C)Oc1ccc(C(=O)Nc2nc3c(s2)CC(C(C)(C)C)CC3)cc1` (configuration not stated), the Potency result was “inactive”.

Consider `c1nc(NCc2ccc3c(c2)OCO3)c2cc(-c3ccc4c(c3)OCCO4)ccc2n1`, for which the Potency result was “inactive”.

For the compound `O=C(Nc1ccc2nc3n(c(=O)c2c1)CCCCC3)c1cccc(C(F)(F)F)c1`, the Potency entry was “inactive”.

As to `CCN1CCN(C(=O)c2ccc(NS(=O)(=O)c3ccccc3)cc2)CC1`, the Potency result is “inactive”.

Turning to `Cc1nn2cc(-c3ncc(C(F)(F)F)cc3Cl)cnc2c1Br`, the Potency is 8.91 µM (active).

As for `C=CC(COCc1ccccc1)N([C@@H](Cc1ccccc1)C(=O)OC)S(=O)(=O)c1ccccc1Br` (some centres not stated), the Potency entry is “inactive”.

As for `Cn1c(-c2ccccc2)cc2onc(-c3ccccc3)c2c1=O`, the Potency is 8.91 µM (active).

Turning to `O=C1CN=C(c2ccc(Br)cc2)c2c(sc3c2CCCC3)N1CCN1CCCCC1`, the Potency entry was “inactive”.

`CN1CCN(c2ccc(NC(=O)c3ccc4ccccc4c3)cc2)CC1`: the Potency was 22.4 µM (active).

`CCOc1ccc2nc(NC(=O)c3cccn(Cc4ccc(C)cc4)c3=O)sc2c1`: the Potency result is “inactive”.

Consider `O=C(Nc1ccc(N2CCN(c3ccc(C(F)(F)F)cn3)CC2)nc1)c1cccs1`, for which the Potency result was “inactive”.

Consider `Cc1ccccc1C(=O)N/N=C1/SCC(=O)N1Cc1ccc2c(c1)OCO2`, for which the Potency result is “inactive”.

On to `CCCNNC(=O)C(O)(c1ccccc1)c1ccccc1`, for which the Potency result is “inactive”.

With `O=C(OC1C2CCC1C1CN(CCc3ccccc3)CC12)c1ccccc1` (configuration not stated), the Potency result was “inactive”.

For the compound `N#CC(=C=[N-])c1nc2ccccc2nc1-[n+]1ccccc1`, the Potency entry is “inactive”.

Take `Cc1ccc2nc(NC(=O)CSc3nccn3Cc3ccc(F)cc3)sc2c1`: the Potency entry is “inactive”.

For the compound `O=C(c1ccco1)N1CCN(c2ncnc3c(-c4ccc(Cl)cc4)nsc23)CC1`, the Potency entry is “inactive”.

`COc1ccc(S(=O)(=O)Nc2nc3ccccc3s2)cc1`: the Potency entry is “inactive”.

For the compound `CC(C)(C)NC(=O)c1ccc(COc2ccc(Cl)cc2Cl)o1`, the Potency result was “inactive”.

With `CN1/C(=C\C(=O)CSc2nnc(N)s2)C(C)(C)c2ccccc21`, the Potency result is “inactive”.

For `CN(C)S(=O)(=O)N1CCc2ccc(NC(=O)c3ccc(C(F)(F)F)cc3)cc2C1`, the Potency result is “inactive”.

For the compound `O=C1CCCN2N=C(SCC(=O)Nc3ccc(OC(F)(F)F)cc3)SC2=N1`, the Potency entry was “inactive”.

Regarding `Cc1cc(C)nc(NS(=O)(=O)c2ccc(-n3cccc3)cc2)n1`, the Potency result was “inactive”.

Turning to `CCOc1ccc(-c2ccc(/C=C3/C(=N)N4C=CSC4=NC3=O)o2)c([N+](=O)[O-])c1`, the Potency result was “inactive”.

Take `Cc1ccc(S(=O)(=O)N(C)CCCC(=O)Nc2cc(C)ccc2C)cc1`: the Potency result is “inactive”.

In the case of `Cc1ccc(-c2noc(-c3ccc(N4CCCCC4)c([N+](=O)[O-])c3)n2)cc1`, the Potency result was “inactive”.

Take `Cc1cccc(OCCCCn2nnc3sc4c(c3c2=O)CCC(C)C4)c1` (configuration not stated): the Potency entry was “inactive”.

As for `Cc1cc(C(=O)Nc2nc(C)c(C(=O)N(C)C)s2)ccc1[N+](=O)[O-]`, the Potency is 15.8 µM (active).

With `COc1ccc(C(=O)NCC(=O)N2CCN(C(=O)c3ccco3)CC2)cc1[N+](=O)[O-]`, the Potency result was “inactive”.

For the compound `CC12CN(C(=O)c3ccco3)CC(c3ccccc3)(CN(C(=O)c3ccco3)C1)C2=O`, the Potency entry is “inactive”.

`Cc1cc(C)n2nc(C)c(-c3ccc(Cl)cc3)c2n1`: the Potency entry was “inactive”.

On to `Cc1ccc(S(=O)(=O)c2c(C)nn(C(C)(C)C)c2OC(=O)C(C)(C)C)cc1`, for which the Potency result was “inactive”.

Regarding `c1ccc(C2=Nn3c(nnc3-c3ccccn3)SC2)cc1`, the Potency result is “inactive”.

For `COc1cccc(Nc2c3c(nc4c(-c5ccccc5)c(C)nn24)CCC3)c1`, the Potency result was “inactive”.

With `COc1ccc(NS(=O)(=O)c2cc(NC(=O)c3ccc(=O)[nH]c3)ccc2N2CCOCC2)cc1`, the Potency result was “inactive”.

Regarding `CCN1CCN(c2cc(-c3ccccc3)nc3cc(-c4cccc(F)c4)nn23)CC1`, the Potency result is “inactive”.

In the case of `COc1ccc(N=Nc2ccc3ccccc3c2)c(O)c1`, the Potency is 22.4 µM (active).

As for `CC(C)(C)c1ccc(C(=O)Nc2nnc(SCC(=O)NCC3CCCO3)s2)cc1` (configuration not stated), the Potency was 14.1 µM (active).

With `Cc1ccc(-c2ccc(=O)n(Cc3cc(C)ccc3C)n2)cc1`, the Potency entry was “inactive”.

Take `COc1ccc2nc(NC(=O)c3ccco3)sc2c1`: the Potency was 15.8 µM (active).

In the case of `Cc1ccc(C(=O)O/N=C(\N)Cc2ccc([N+](=O)[O-])cc2)c(Cl)c1`, the Potency entry was “inactive”.

`C[C@H](NC(=O)c1ccc(C(C)(C)C)cc1)C(=O)N1CCN(C/C=C/c2ccccc2)CC1`: the Potency result is “inactive”.

In the case of `CCOc1ccc(Nc2c3c(nc4nncn24)CCC3)cc1`, the Potency entry is “inactive”.

Take `Cn1c(=O)c2c(nc(N3CCCCC3)n2CC(O)COc2ccccc2)n(C)c1=O` (configuration not stated): the Potency entry is “inactive”.

In the case of `O=C(NC1CCC(=O)N(CCOc2ccccc2)CC1)OCc1ccccc1` (configuration not stated), the Potency result is “inactive”.

On to `Cc1cc(CN(C)C(=O)c2cc(COc3ccc4ncccc4c3)on2)on1`, for which the Potency entry was “inactive”.

For `O=C(CNc1ccc(F)cc1F)NC(=O)NCc1ccco1`, the Potency entry is “inactive”.

In the case of `Cc1ccc(CN2CCc3nc(N4CCN(c5ccccc5F)CC4)ncc3C2)s1`, the Potency result was “inactive”.

In the case of `CC(C)(C)c1ccc(C(=O)O/N=C(\N)c2ccccc2)cc1`, the Potency entry was “inactive”.

In the case of `CCOc1ccc(C=NNC(=O)c2cccc3ccccc23)cc1OCC`, the Potency result was “inactive”.

In the case of `NC(=O)COc1ccccc1/C=C1/SC(=O)N(CC(=O)N2CCc3ccccc3C2)C1=O`, the Potency result was “inactive”.

Take `Cn1c(=O)[nH]c(=O)c2c1nc(N1CCCCC1)n2CC(O)COc1ccc([N+](=O)[O-])cc1` (configuration not stated): the Potency is 10 µM (active).

`Cc1ccc(S(=O)(=O)N(C)C)cc1NC(=O)COc1cccc(-n2cnnn2)c1`: the Potency result was “inactive”.

For `COc1ccc(C)cc1NC(=O)C1CCN(S(=O)(=O)c2ccccc2)CC1`, the Potency entry is “inactive”.

Consider `Fc1cccc(/C=N/Nc2ccc3ccccc3n2)c1`, for which the Potency was 12.6 µM (active).

Take `Cc1sc(NC(=O)c2ccccc2)c(C(=O)c2ccccc2)c1C`: the Potency result is “inactive”.

`COc1cccc2cc(C(=O)Nc3cccc(C)n3)c(=O)oc12`: the Potency is 8.91 µM (active).

On to `CN1CCN(c2ncnc3c2[nH]c2ccc(F)cc23)CC1`, for which the Potency entry is “inactive”.

On to `COc1ccc(CC(=O)Nc2cccc(-c3csc(C)n3)c2)cc1`, for which the Potency is 20 µM (active).

With `CCCCCn1nc(C(=O)OCC(=O)c2c(N)n(C)c(=O)n(C)c2=O)c2ccccc2c1=O`, the Potency result was “inactive”.

With `CN(Cc1nc2ccccc2c(=O)[nH]1)C(=O)c1cccc(S(=O)(=O)N2CCCCCC2)c1`, the Potency entry is “inactive”.

For `Cc1cccc(N2CCN(C(=O)CCS(=O)(=O)c3ccc4c(c3)oc(=O)n4C)CC2)c1C`, the Potency result is “inactive”.

In the case of `COc1ccc(C=NNc2nc3ccccc3s2)cc1`, the Potency is 15.8 µM (active).

For `Cc1ccc(-n2ncc3c(N4CCN(c5ccc(F)cc5)CC4)ncnc32)cc1`, the Potency result was “inactive”.

Regarding `COc1cc(C(=O)Nc2ccccc2C(=O)Nc2ccccn2)cc(OC)c1OC`, the Potency result is “inactive”.

As for `O=C(Nc1ccccn1)C(F)(F)C(F)(F)C(F)(F)C(F)(F)C(=O)Nc1ccccn1`, the Potency entry is “inactive”.

For `O=C(Nc1ccc2c(c1)OCCO2)c1cccc2nc3ccccc3nc12`, the Potency entry is “inactive”.

On to `CCOc1ccccc1C(=O)NC(C(=O)N(C)Cc1ccc2c(c1)OCO2)C(C)C` (configuration not stated), for which the Potency entry was “inactive”.

For the compound `Cc1cccc(NC(=O)/C(C#N)=C\c2ccc(C(=O)O)cc2)c1`, the Potency entry was “inactive”.

On to `Cc1ccc(NC(=O)COC(=O)C2CC2C)c(S(=O)(=O)N2CCCCC2)c1` (configuration not stated), for which the Potency result was “inactive”.

Turning to `Cc1ccc(OCc2nc(-c3ccccn3)no2)c(Br)c1`, the Potency is 20 µM (active).

For `Cc1cc(C)cc(NC(=S)N2CCN(C(=O)c3ccco3)CC2)c1`, the Potency result was “inactive”.

As for `CCCC(=O)N1CCN(c2nc(CC(C)C)c3c(c2C#N)CCC3)CC1`, the Potency result is “inactive”.

For `O=C(/C=C\Nc1ccc2c(c1)OCO2)c1ccc2c(c1)OCO2`, the Potency is 17.8 µM (active).

Take `C/C(N)=C(/C#N)C(=O)CSc1nc2scc(-c3ccc(F)cc3)c2c(=O)n1C`: the Potency result was “inactive”.

As to `Cn1c(=O)[nH]c(=O)c2c1nc(NCc1ccccc1)n2CCCc1ccccc1`, the Potency result was “inactive”.

With `CCOc1ccc2nc(NS(=O)(=O)c3ccc(NC(C)=O)cc3)sc2c1`, the Potency entry is “inactive”.

For the compound `CSc1ccccc1NC(=O)CSCc1ccc(Br)cc1`, the Potency result is “inactive”.

On to `CN(c1ccccc1)S(=O)(=O)c1ccc(C(=O)Nc2ccncc2)cc1`, for which the Potency entry is “inactive”.

Turning to `COC(CNC(=O)C1CCN(S(=O)(=O)c2cccc3nsnc23)CC1)OC`, the Potency entry is “inactive”.

With `FC(F)C(F)(F)Oc1cccc(Nc2nccn3c(-c4ccc5ccccc5c4)cnc23)c1`, the Potency entry is “inactive”.

As to `COc1ccccc1CN1C(=O)c2cccc3cccc(c23)C1=O`, the Potency result was “inactive”.

As for `CC1(C)Cc2ccccc2-c2nnc(SCC(=O)N3CCN(c4ccccc4)CC3)n21`, the Potency is 7.94 µM (active).

Regarding `CC1CCc2sc(C(=O)N3CCN(c4ncccn4)CC3)cc2C1` (configuration not stated), the Potency entry was “inactive”.

In the case of `COc1cccc2cc(C(=O)NCc3ccc(Cl)cc3)c(=N)oc12`, the Potency result is “inactive”.

With `CN(C)c1ccc(C(=O)N2CCCC(CCC(=O)N3CCN(c4ccccn4)CC3)C2)cc1` (configuration not stated), the Potency entry was “inactive”.

Take `CSc1nc2ccc(NC(=O)c3ccccn3)cc2s1`: the Potency is 15.8 µM (active).

`CCOc1ccc(-c2nnc3ccc(SC(C)C)nn23)cc1`: the Potency entry was “inactive”.

Take `Cc1ccc2nc(-c3ccc(NC(=O)COC(=O)c4ccco4)cc3)sc2c1`: the Potency was 12.6 µM (active).

In the case of `C=CCn1c(SCc2nc3c(c(=O)[nH]c(=O)n3CCCC)n2CCC)nnc1-c1ccccc1`, the Potency entry was “inactive”.

Consider `CCCCn1c(=O)c(CCC(=O)OC(C)C(=O)Nc2cccc(Cl)c2Cl)nc2ccccc21` (configuration not stated), for which the Potency entry is “inactive”.

Consider `CCOc1ccc(CNC(=O)CCCn2ccc3cc(S(=O)(=O)N4CCCC4)ccc32)cc1`, for which the Potency entry is “inactive”.

In the case of `O=C(CCCOc1ccc(Cl)cc1)NCC1CCCO1` (configuration not stated), the Potency entry was “inactive”.

For the compound `Cc1ccc(C(=O)COC(=O)c2cccc(NC(=O)c3ccc([N+](=O)[O-])cc3[N+](=O)[O-])c2)cc1`, the Potency was 20 µM (active).

For the compound `Cc1ccc2nc(-c3ccc(NC(=O)CCN4C(=O)c5ccccc5C4=O)cc3)sc2c1`, the Potency is 7.08 µM (active).

Consider `Cc1ccc2nc(NC(=O)c3cc(-c4ccco4)nc4ccccc34)sc2c1`, for which the Potency result was “inactive”.

Values taken from PubChem BioAssay AID1347131 (National Center for Advancing Translational Sciences (NCATS), 2019).
